Records with an inconclusive call do not appear. A number with no mark means an inactive call. Active and inactive are the calls of the source. Calls come from the whole dose curve; as a rule, active = well fitted cell-killing curve with a large enough effect in the repeat runs; inconclusive = weak or mixed curves, or effect the other way; inactive = flat fitted curve, though single readings scatter.
Test: cAMP Responsive Elements (CRE) small molecule agonists, cell-based qHTS assay: qHTS cell viability counter screen (AID 2060914); note: nearly all actives have a fitted effect of over 50% in size
Details: CRE-bla HEK293T viability, CellTiter-Glo luminescence, 5 h; series mostly up to 92.4 µM; activity change, negative = cytotoxicity: at the top concentration
Method in brief: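 In the same wells as the reporter read, viability of CRE-bla HEK 293T cells was quantified by CellTiter-Glo luminescence after a 3 h compound exposure.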
% is set by controls: 0 for no effect and ±100 for the full control effect.

Structure (SMILES)	Potency	activity change, negative = cytotoxicity
COC(=O)OC	inactive	–
O=C(OCC(COC(=O)c1ccccc1)(COC(=O)c1ccccc1)COC(=O)c1ccccc1)c1ccccc1	–	-0.207%
C=C(C)C(=O)OCc1ccccc1	–	1.05%
CCCCCCC(C)O (stereo not given)	inactive	–
BrCc1cccc(Oc2ccccc2)c1	–	-0.274%
COCCOC(=O)c1ccccc1C(=O)OCCOC	inactive	–
FC(F)(F)C(Cl)Br (stereo not given)	inactive	–
CCCCN1C(=O)c2ccccc2C1=O	–	5.5%
Nc1nc(-c2ccc([N+](=O)[O-])cc2)cs1	–	-13.2%
c1ccc2c(CC3=NCCN3)cccc2c1	–	-2.85% [at 42.5 µM]
CC(=O)c1c(C)c([N+](=O)[O-])c(C(C)(C)C)c([N+](=O)[O-])c1C	–	-11.8%
CNCCCC1c2ccccc2C=Cc2ccccc21	–	2.88% [at 42.5 µM]
C=CCSSCCC	–	17.7%
CCCCNc1ccc(C(=O)OCCN(C)C)cc1	–	-16.8% [at 42.5 µM]
Brc1cc(Oc2cc(Br)c(Br)c(Br)c2Br)c(Br)c(Br)c1Br	inactive	–
NC(=S)Nc1cccc2ccccc12	–	-4.32% [at 8.39 µM]
CN1CCN(CC(=O)N2c3ccccc3C(=O)Nc3cccnc32)CC1	–	0.984% [at 8.39 µM]
CN1[C@@H]2CC[C@H]1CC(OC(=O)C(O)c1ccccc1)C2 (stereo not given in full)	–	-2.42% [at 42.5 µM]
CCCCCCOC(=O)CC(CC(=O)OCCCCCC)(OC(=O)CCC)C(=O)OCCCCCC	–	4.47%
CCC(C)O (stereo not given)	–	12.5%

Structure (SMILES)	Potency	activity change, negative = cytotoxicity
CCN(CC)C(=O)C1CN2CCc3cc(OC)c(OC)cc3C2CC1OC(C)=O (stereo not given)	–	9.9% [at 42.5 µM]
CCN(CC)CCOC(=O)C1(c2ccccc2)CCCC1	–	-7.3% [at 42.5 µM]
O=C=NCC1CCCC(CN=C=O)C1 (stereo not given)	–	2%
O=C=NC1CCC(CC2CCC(N=C=O)CC2)CC1 (stereo not given)	–	-26.5%
NCC[C@H](O)C(=O)N[C@@H]1C[C@H](N)[C@@H](O[C@H]2O[C@H](CN)[C@@H](O)[C@H](O)[C@H]2O)[C@H](O)[C@H]1O[C@H]1O[C@H](CO)[C@@H](O)[C@H](N)[C@H]1O	–	-8.14% [at 0.349 µM]
CC1(N)CCC(C(C)(C)N)CC1 (stereo not given)	–	2.26%
Cc1cc(=O)oc2cc(O)cc(O)c12	–	-0.184%
COc1cc(C(=S)N2CCOCC2)ccc1O	–	-10.8% [at 42.5 µM]
CC(C)CCCC(C)N (stereo not given)	–	0.317% [at 42.5 µM]
N[C@H]1CN(c2c(F)cc3c(=O)c(C(=O)O)cn(C4C[C@H]4F)c3c2Cl)CC12CC2 (stereo not given in full)	–	-24.2% [at 42.5 µM]
CCCCCCCCCOC(C)=O	–	3.79%
Cc1cccc(C)c1NC(=O)c1cc(S(N)(=O)=O)c(Cl)cc1O	–	5.22% [at 42.5 µM]
CC(=O)OCC(=O)[C@@]12OC(C)(C)O[C@@H]1C[C@H]1[C@@H]3C[C@H](F)C4=CC(=O)C=C[C@]4(C)[C@@]3(F)[C@@H](O)C[C@@]12C	–	-4.71% [at 42.5 µM]
O=C1c2ccccc2C(=O)N1SC1CCCCC1	inactive	–
CC(C(=O)O)c1ccc2c(c1)Cc1cccnc1O2 (stereo not given)	–	6.63% [at 42.5 µM]
CCOC(=O)/C=C(C)/C=C/C=C(C)/C=C/c1c(C)cc(OC)c(C)c1C	–	-9.49% [at 42.5 µM]
ON=C1CCCCC1	–	-0.674%
C[C@H]1C[C@H]2[C@@H]3CCC4=CC(=O)C=C[C@]4(C)[C@@]3(Cl)[C@@H](O)C[C@]2(C)[C@@]1(O)C(=O)CO	–	8.43% [at 42.5 µM]
CCCCCCCCCCCC(=O)[O][Sn]([CH2]CCC)([CH2]CCC)[O]C(=O)CCCCCCCCCCC	–	0.0091% [at 42.5 µM]
O=C(COCCOCCOCC(=O)Nc1c(I)cc(I)c(C(=O)O)c1I)Nc1c(I)cc(I)c(C(=O)O)c1I	–	-7.73% [at 42.5 µM]

Reference: PubChem BioAssay (Tox21)
